Assay outcomes: PubChem BioAssay, National Center for Advancing Translational Sciences (NCATS)
Six1-Eya2 blk = blocks human Six1 binding to Eya2; AlphaScreen GST-Six1/His-Eya2 binding, biochemical; stronger effect = lower value; activity change, % (test concentration not listed); hit rate 0.56% among 360,000; AID 651725; Q15475+O00167; in the data active = activity change below about -65%; inconclusive = mostly about -30% to -63%
Target sequence (O00167 whole entry, looked up): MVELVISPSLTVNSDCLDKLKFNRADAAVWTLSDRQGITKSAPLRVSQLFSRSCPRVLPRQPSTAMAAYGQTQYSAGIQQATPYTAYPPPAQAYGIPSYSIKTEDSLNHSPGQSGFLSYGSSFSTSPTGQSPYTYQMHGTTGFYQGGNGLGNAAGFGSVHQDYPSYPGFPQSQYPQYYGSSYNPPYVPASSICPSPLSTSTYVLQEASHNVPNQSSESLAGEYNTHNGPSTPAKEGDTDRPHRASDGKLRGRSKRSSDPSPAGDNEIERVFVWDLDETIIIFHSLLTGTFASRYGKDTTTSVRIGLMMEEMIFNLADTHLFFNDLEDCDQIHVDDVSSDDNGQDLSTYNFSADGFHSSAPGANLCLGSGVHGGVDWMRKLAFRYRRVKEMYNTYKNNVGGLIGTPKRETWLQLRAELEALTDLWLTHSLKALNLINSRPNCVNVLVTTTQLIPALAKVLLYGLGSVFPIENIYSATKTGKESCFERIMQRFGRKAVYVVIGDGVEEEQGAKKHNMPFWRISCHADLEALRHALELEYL
Target sequence (Q15475 whole entry, looked up): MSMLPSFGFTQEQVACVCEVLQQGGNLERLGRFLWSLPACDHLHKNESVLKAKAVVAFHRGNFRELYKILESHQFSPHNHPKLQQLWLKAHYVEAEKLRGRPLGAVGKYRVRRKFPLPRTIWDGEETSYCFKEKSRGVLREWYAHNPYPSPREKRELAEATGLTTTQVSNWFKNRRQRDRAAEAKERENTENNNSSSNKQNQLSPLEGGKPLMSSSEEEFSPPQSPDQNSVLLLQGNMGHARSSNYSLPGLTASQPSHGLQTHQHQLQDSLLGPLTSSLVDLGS
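Compounds are tested against tagged Six1 and Eya2 proteins bridged by glutathione donor and nickel acceptor beads; after a one-hour incubation at 37 °C without light, AlphaScreen emission is recorded.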
CtBP-E1A blk = inhibitors of CtBP/E1A interaction; AlphaScreen GST-E1A/His-CtBP binding, 1536-well; stronger effect = lower value; activity change, % (concentration not given with the values); hit rate 0.49% among 340,000; AID 651724; in the data active = activity change below about -65%; inconclusive = mostly about -30% to -63%
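AlphaScreen with 125 nM GST-E1A and 125 nM His-CtBP (5X stocks) in Tris pH 8.0, 300 mM NaCl, BSA, Tween 20, TCEP. Compounds preincubated 2 h at 37 deg C, then glutathione donor/nickel acceptor beads added for 1 h at 37 deg C in dark.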
TDP1 cell noCPT = qHTS for Inhibitors of human tyrosyl-DNA phosphodiesterase 1 (TDP1): qHTS in cells in absence of CPT | Potency, µM (top dose mostly 46.2 µM), inactives show at the top dose activity change, negative = growth inhibition, hits mostly inhibitors | AID 686978, 2013 | hit rate 15% among 420,000 | DT40 Tdp1-/- hTDP1 cells, no CPT, ATP luminescence, 48 h; note: potency is the fitted concentration of half-maximal effect; nearly all actives have a fitted effect of over 55% in size
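Cells were dispensed at 400 per well, compounds added by pin tool, plates incubated ≥48 hr at 37 °C, then CellTiter-Glo added for 30 min at room temperature before luminescence reading. Line: DT40 Tdp1-/- complemented with hTDP1; camptothecin omitted.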
IL-1B inflam inh = inflammasome signaling inhibition, IL-1 beta readout. THP-1 LPS/ATP IL-1B secretion, AlphaLISA, 16 h; stronger effect = lower value. activity change, % at 57.5 µM. hit rate 4.7% among 360,000; in the data active = activity change below about -50%; inconclusive = mostly about -30% to -49%
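Secreted IL-1B measured by AlphaLISA bead assay after 16 h compound exposure of THP-1 cells; compounds (final up to 57.5 uM) added 1 h before LPS (250 ng/mL) and ATP (1.25 mM) stimulation; lower signal means less secretion.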
TDP1 cell CPT = DT40-hTDP1 cell growth loss with CPT | Potency, µM (series often up to 46.2 µM), for the others: top-dose activity change, negative = growth inhibition, most hits filed as inhibitors | hit rate 12% among 420,000 | chicken DT40 Tdp1-/-;hTDP1 cells + 20 nM CPT, ATP luminescence, 48 h; note: potency is the fitted concentration of half-maximal effect; nearly all actives have a fitted effect of over 55% in size
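Chicken DT40 Tdp1-/- cells complemented with human TDP1, 400 cells/well, exposed to compounds plus 20 nM camptothecin for at least 48 h at 37 C; viability read as ATP content by CellTiter-Glo luminescence.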
TDP1 block = TDP1 (human) enzyme inhibition; recombinant TDP1, AlphaScreen DNA substrate cleavage; Potency, µM (highest dose often 130 µM), for the others: at the top dose activity change, negative = inhibition, actives largely listed as inhibitors; hit rate 0.28% among 350,000; AID 485290; note: potency is the fitted concentration of half-maximal effect; nearly all actives have a fitted effect of over 40% in size
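Signal: AlphaScreen proximity between streptavidin donor and anti-FITC acceptor beads on intact substrate. Reaction: Tdp1 1 nM, substrate 15 nM final, 5 min RT after 15 min compound preincubation.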
The depositor's hits bear a star; i = inactive; ? = inconclusive; · = no result shown; [ ] = remark or other dose. Only some compounds are listed: those with a hit (about 18% of all), similar ones and a draw of the others. Unless noted, calls come from the whole dose curve; as a rule, active = well fitted curve in the direction sought with a large enough effect; inconclusive = small, poorly fitted or top-dose-only effect, or another doubt; inactive = no such curve, though single readings can be large; an effect the other way counts as inactive or inconclusive. % is set by controls: 0 for no effect and ±100 for the full control effect.

SMILES	Six1-Eya2 blk	CtBP-E1A blk	TDP1 cell noCPT	IL-1B inflam inh	TDP1 cell CPT	TDP1 block
Cc1ccc2cc(CCNC(=O)c3cc4ccccc4o3)c(=O)[nH]c2c1C	-14.3	-8.2	?	-8.6	?	2.3%
O=C(Nc1cccc(S(=O)(=O)N2CCCCCC2)c1)c1ccc(=O)[nH]c1	-17.1	·	18.4µM*	61.4	?	1.6%
O=C(CN1CCN(c2cccc(Cl)c2)CC1)NC1CCCc2ccccc21 (centres undefined)	-10.4	-10.3	?	-73.3*	?	·
CCOc1ccc2oc(=O)cc(CN3CCN(C(=O)c4ccc(Cl)cc4)CC3)c2c1	·	·	20.6µM*	·	?	2.3%
CC(NCc1ccc(N(C)C)cc1)C1CC2CCC1C2 (centres undefined)	-21.0	-12.7	?	-60.7*	?	7.6%
CCn1cc(Cl)c(C(=O)N2N=C(c3ccc4ccccc4c3)CC2c2ccccc2O)n1 (centres undefined)	-18.9	-23.2	14.6µM*	?	?	0.0%
CCN1CCN(C(c2cccnc2)c2c(NC(=O)c3ccco3)sc(C)c2C)CC1 (centres undefined)	-3.9	4.3	23.1µM*	?	16.4µM*	2.2%
Nc1ccccc1S(=O)(=O)O	·	·	·	·	·	6.5%
C/C(=N/Nc1ncc(Br)cn1)c1ccc([N+](=O)[O-])cc1	-2.1	-0.1	-6.7%	-25.4	-14.3%	·
O=[N+]([O-])c1ccc(N2CCOCC2)cc1NCCCO	-8.6	3.7	?	-6.1	-28.2%	3.6%
O=C(c1ccco1)N1CCN(c2ncnc3c2[nH]c2ccccc23)CC1	·	·	·	·	·	10.0%
O=CNc1cc(-c2ccoc2)cn2c(-c3ccc(F)cc3)cnc12	-10.7	-24.7	23.1µM*	23.2	13µM*	·
Cc1nc(SCC(=O)Nc2cc(S(=O)(=O)N3CCOCC3)ccc2Cl)nc(C)c1C	-2.1	-23.9	-29.3%	0.0	?	2.0%
CC(=O)Nc1c(O)nc(C)[nH]c1=O	3.8	-0.4	25.0%	-16.0	-0.4%	3.9%
Cc1ccc(CNc2ccc3c(c2)OCO3)cc1	-14.4	-13.0	20.6µM*	-93.2*	?	3.1%
COc1ccc(N2CCN(c3oc(-c4ccccc4C)nc3S(=O)(=O)c3ccccc3)CC2)cc1	·	·	9.2µM*	·	11.6µM*	3.7%
CCCCCNC(=O)C(CCc1ccccc1)n1c(=O)c(-c2ccccc2)nc2ccccc21 (centres undefined)	11.3	5.5	5.8µM*	16.2	5.8µM*	·
Cc1cnc(CNc2ncncc2-c2ccccc2CN(C)C)cn1	·	·	?	·	-28.3%	28.2µM*
Cc1ccc(S(=O)(=O)N2CCN(c3nc(-c4ccc(C)s4)nc4ccccc34)CC2)cc1	·	·	?	·	-29.6%	1.5%
Cc1ccc2nc3c(c(Nc4cccc(O)c4)c2c1)CCC3	-5.9	-0.9	?	117.8	?	·
CN(C)c1ccc(CNC(=O)c2ccc(CNc3c(N4CCCCC4)c(=O)c3=O)cc2)cc1	-1.8	-24.7	-26.6%	14.7	-17.5%	-1.3%
Cc1ccc(/C=C2\SC(=S)N(c3c(C)n(C)n(-c4ccccc4)c3=O)C2=O)cc1	-4.7	7.0	-19.2%	-80.5*	?	7.5%
Brc1cccc(-c2n[nH]c(-c3ccccc3)n2)c1	3.9	5.8	23.1µM*	?	?	6.5%
CC1(C)CC(=O)CC(C2(O)C(=O)N(Cc3ccccc3)c3ccccc32)O1 (centres undefined)	-0.3	4.8	1.84µM*	21.0	2.59µM*	-5.3%
CCOc1ccccc1NC(=O)/C(C#N)=C/c1cccnc1	0.6	-0.7	-3.8%	68.7	-15.6%	3.8%[56.1 µM]
SMILES	Six1-Eya2 blk	CtBP-E1A blk	TDP1 cell noCPT	IL-1B inflam inh	TDP1 cell CPT	TDP1 block
COc1ccc(C(=O)CSc2nc(C(C)(C)C)nc3ccccc23)cc1	27.1	24.8	20.6µM*	4.0	?	0.0%
CCOc1ccc(N2C(=O)CC(Sc3nc(C)cc(C)n3)C2=O)cc1 (centres undefined)	2.6	8.4	1.3%	35.7	-20.0%	2.0%
Cc1cccc(NC(=S)NC2CC3CCCC(C2)N3CC(C)C)c1C (centres undefined)	-0.7	2.9	-23.9%	-14.6	-20.3%	6.6%
CC(=O)Nc1cc(-c2cccc(C(=O)N(C)C)c2)cn2c(-c3ccc(C(C)=O)cc3)cnc12	-4.2	1.0	11.6µM*	?	16.4µM*	·
CCOC(=O)N1CCc2c(sc3c2c(=O)n(Cc2ccccc2)c(=O)n3Cc2ccccc2Cl)C1	·	·	?	·	?	6.4%
COc1ccccc1C(=O)NC(=O)COC(=O)c1ccc(Br)o1	-4.3	10.0	-5.2%	10.5	-1.3%	-0.3%
COc1ccc([C@H]2CC(=O)C=C(c3ccc(OC(F)(F)F)cc3)C2)cc1	0.4	·	?	-16.7	?	-6.4%
Cc1ccc(C(=O)Nc2cccc(C(=O)N/N=C/c3ccccc3F)c2)cc1	-6.5	-11.4	?	36.7	?	2.4%
CN(CC(=O)Nc1cccc(F)c1)C(=O)c1ccc(N2CCCC2)c([N+](=O)[O-])c1	-16.6	-6.8	16.4µM*	-13.6	16.4µM*	-7.0%[0.505 µM]
Cc1cc(=O)cc(C)n1-c1ccccc1Br	-2.9	·	-0.4%	-7.8	-12.1%	·
CCOC(=O)CC(=O)CSc1nc2c(sc(=S)n2-c2ccc(OCC)cc2)c(=O)[nH]1	-13.9	9.7	?	-53.5*	-10.8%	0.0%
CCOc1cc(C)c(S(=O)(=O)Nc2ccc(F)cc2)cc1C	9.1	5.8	15.8µM*	-5.1	15.8µM*	3.9%
Cc1ccsc1-c1nc(C(N)=O)c2[nH]c(=O)n(-c3ccc(Cl)cc3)c2n1	-22.1	?	4.11µM*	-20.6	5.8µM*	-1.3%
CN(c1ccccc1)S(=O)(=O)c1ccc(C(=O)NCc2ccco2)cc1	-0.5	5.5	16.4µM*	9.0	?	-9.8%
CC(C)(C)C1CCC(OC(=O)C[N+]2(C)CCCCC2)CC1 (centres undefined)	9.1	6.2	10.3µM*	-6.5	?	2.5%
CCOc1cccc(CN2CCCC(N3CCN(c4cccc(Cl)c4)CC3)C2)c1O (centres undefined)	?	?	?	-72.0*	-15.0%	7.9%
COc1ccc(CN(CCC#N)C(=S)NC(=O)c2ccccc2)cc1	2.1	2.0	?	-17.2	?	1.9%
